# From PubChem BioAssay (NCI)
# This is part of a sample that, as a whole, favours compounds with a hit. Of some 83,000 tested, about 20% had one in any assay.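 The test compound was applied at a single concentration to cells in 96-well plates for 48 hours, and percent growth was recorded.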 The source made the active and inactive calls. How the source made its calls: active means growth percent below 10; inactive means the rest.
# Test system: HL-60(TB) leukemia
# Assay: NCI-60 one-dose screen, 48 h (100 = growth as untreated, 0 = no growth, -100 = all killed)
# Conditions: 10 µM unless noted
row,Compound,growth
1,CC1CCN(CC(=O)Nn2c(COc3ccccc3)nc3ccccc3c2=O)CC1,80.3% (inactive)
2,CCOC(=O)C1=C(C)Nc2nc3ccccc3n2C1c1cccc(Br)c1 (stereo not drawn),22.8% (inactive)
3,CN(C)S(=O)(=O)c1oc(-c2ccccc2)nc1C#N,13.8% (inactive)
4,CC(O)c1cccc(/C(N)=N/C(N)=N/c2nc3ccccc3s2)c1 (stereo not drawn),84.5% (inactive)
5,OC1CCN(CCCOc2c3ccccc3nc3c2oc2ccc(Cl)cc23)CC1,14.4% (inactive)
6,COc1cc(/C=C/C(=O)c2ccccc2)ccc1Oc1nc(NCCO)nc(N2CCOCC2)n1,81.6% (inactive)
7,COc1ccc(CNS(=O)(=O)/N=C2\NC(=O)NC2=C(Cl)Cl)cc1,-11.1% (active)
8,CS(=O)(=O)Nc1cc(-c2ccc3ncc(C#N)c(NCc4ccccc4F)c3c2)cnc1Cl,5.25% (active)
9,O=S(=O)(NCCCNc1nccc(-c2[nH]c(-c3ccccc3)nc2-c2ccc(F)c(O)c2)n1)c1cccc(F)c1,95.7% (inactive)
10,Cc1ccc(/C(N)=N/C(N)=N/c2nc3ccccc3s2)cc1,81.6% (inactive)
11,COc1cc2nc(-c3ccc(Cl)cc3)cc(OCCCNCC3CCCO3)c2cc1OC (stereo not drawn),32.1% (inactive)
12,O=C(Nc1nc2ccc([N+](=O)[O-])cc2s1)Nc1ccccc1Cl,28.7% (inactive)
13,Cc1cn(-c2cc(NC(=O)c3cncc(C#Cc4cnc5ccc(O[C@H]6CCOC6)nn45)c3)cc(C(F)(F)F)c2)cn1,37.6% (inactive)
14,O=c1c2c(O)cccc2oc2c3c(cc(O)c12)O[C@H]1OC=C[C@@H]31,89.7% (inactive)
15,CC(=O)NC(C)(C)C(=O)N1CCC[C@H]1C(=O)NC(C)(C)C(=O)N[C@@H](C)C(=O)NC(C)(C)C(=O)N[C@@H](C)C(=O)N[C@@H](CCC(N)=O)C(=O)NC(C)(C)C(=O)N[C@H](C(=O)NC(C)(C)C(=O)NCC(=O)N[C@@H](CC(C)C)C(=O)NC(C)(C)C(=O)N1CCC[C@H]1C(=O)N[C@H](C(=O)NC(C)(C)C(=O)NC(C)(C)C(=O)N[C@@H](CCC(N)=O)C(=O)N[C@@H](CCC(N)=O)C(=O)N[C@H](CO)Cc1ccccc1)C(C)C)C(C)C,95.6% [4.25 µM] (inactive)
16,CN1CCN(c2nc(-c3cnc4ccccc4n3)cc3ccccc23)CC1,-36.2% (active)
17,CCOC(=O)c1c(NCC(=O)Nc2cccc(Cl)c2)sc2c1CCCC2,90.8% (inactive)

row,Compound,growth
1,O=[N+]([O-])c1ccc(NC(=S)NNC(=S)Nc2ccc(Br)cc2)cc1,93.1% (inactive)
2,O=S(=O)(Oc1ccc(-c2cn3ccsc3n2)cc1)c1cccc(C(F)(F)F)c1,101% (inactive)
3,CS(=O)(=O)Nc1cc(-c2ccc3ncc(C#N)c(NCc4cccc(F)c4)c3c2)cnc1Cl,4.11% (active)
4,N#Cc1c(-c2cccs2)c(C#N)c(=O)n(Cc2nc3ccccc3[nH]2)c1N,108% (inactive)
5,CCOP(=O)(OCC)OC[C@]12CCC(C)(C)C[C@H]1C1=CC[C@@H]3[C@@]4(C)C/C(=C\c5cccnc5)[C@H](OP(=O)(OCC)OCC)C(C)(C)[C@@H]4CC[C@@]3(C)[C@]1(C)CC2,-22.2% (active)
6,O=C(/C=C/c1ccc(F)cc1)c1ccc(O)cc1,81.9% (inactive)
7,COc1ccc2[nH]cc(/C=N/Nc3nc4ccccc4s3)c2c1,39.1% (inactive)
8,CN(C)S(=O)(=O)c1ccc(-c2nc(C(Cl)Cl)nc3cc(-c4ccc(F)cc4)nn23)cc1,6.96% (active)
9,Cc1ccc(NC(=O)CNc2cc(C(N)=O)cc(F)c2C)c(Cl)c1,133% (inactive)
10,Cc1ccc(S(=O)(=O)NCCCNc2nccc(-c3[nH]c(-c4ccccc4)nc3-c3ccc(F)c(O)c3)n2)cc1,82.4% (inactive)
11,O=C(CN1CCN(c2cc(=O)n(-c3ccccc3)c3ccccc23)CC1)Nc1ccc(F)cc1,47.7% (inactive)
12,O=C(NNc1nc2cc(F)ccc2n2c(CO)ccc12)c1cnccn1,-27.4% (active)
13,CCN(CC)CCOc1ccc(C(=C(C)Cc2ccc(OC)cc2)c2ccc(OCCN(CC)CC)cc2)cc1,-42.3% (active)
14,CC(=O)Oc1ccccc1C(=O)Nc1ccc(C(=O)/C=C/c2cccs2)cc1,103% (inactive)
15,C#CCOc1ccc(/C=N/Nc2nc(-c3cc(Cl)ccc3Cl)cs2)cc1,91% (inactive)
16,N#Cc1cnc2ccc(-c3cnc(N)nc3)cc2c1N1CCc2cc(F)c(Cl)cc21,-11.7% (active)
